Fewer than 10 of roughly 1,200 compounds were called active.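 Rule for the calls: active = inhibition reaching a set limit at one or more tested concentrations; inactive = inhibition under that limit at every dose.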 A selection follows. Measured potencies and affinities stand elsewhere.
Assay: RAM pathway signaling blockade in S. cerevisiae – dose response (AID 1307);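 note: 0% = DMSO vehicle wells and 100% = 10 µM 1-NA-PP1 control; higher inhibition means more yeast growth since RAM block rescues cells from 5-FOA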
Conditions: S. cerevisiae RAM network URA3 reporter, 5-FOA growth OD615, hits give high values, yeast express analog-sensitive mutant Cbk1 kinase; at 100 µM unless noted

Max inhibition, inactive:
CCCCc1ccc(-c2csc(/C(C#N)=C/c3ccc(C)o3)n2)cc1 4.24%
CCC(C)c1ccc(NC(=S)NCc2ccccc2OC)cc1 (stereo unspecified) 5.65%
CCCCC(=O)Nc1ccccc1C(=O)OCC(=O)c1ccc2c(c1)OCCO2 2.31% [at 0.196 µM]
CCOC(=O)N1CCC(N(CCN(C)C)C(=S)Nc2cccc(SC)c2)CC1 2.41% [at 0.782 µM]
CCCN(CCC)c1nc2ccccc2nc1C(C#N)C(=O)OC(C)COC (stereo unspecified) 2.6%
Cc1ccc(-c2ccc(C(=O)NCc3ccccc3)o2)c2ccccc12 3.65%
CC(C)Oc1cccc(C(=O)NC(=S)Nc2cccc(C(F)(F)F)c2)c1 2.41% [at 0.782 µM]
O=C(CN(C(=O)CSc1nnc(COc2ccccc2)o1)c1ccc(F)cc1)NC1CCCC1 2.82%
Cc1ccccc1OCCC(=O)Nc1cccc(S(=O)(=O)Nc2ccccc2Cl)c1 2.67% [at 0.196 µM]
O=S(=O)(NCCSCc1ccc(Cl)cc1Cl)c1ccc2c(c1)OCCO2 2.05% [at 12.5 µM]
CCCCCOP(=O)(OCCCCC)C1(NS(=O)(=O)c2ccccc2)C=CC(=O)c2ccccc21 (stereo unspecified) 2.83%
COc1ccccc1OCC(=O)Nc1ccc(CSc2ccccc2)cc1C 1.56% [at 25 µM]
Cc1ccc(-n2c(SCC(=O)Nc3cccc(S(=O)(=O)NC4=NCCCCC4)c3)nc3ccccc3c2=O)cc1C 11%
CC(C)=CCC/C(C)=C/Cc1c(O)ccc(C(=O)/C=C/c2ccc(O)cc2)c1O 5.39%
CCOc1ccc2nc(SCC(=O)c3ccccc3)sc2c1 3% [at 0.196 µM]
COc1ccc(/C=C2\SC(=S)N(CC(=O)OCC(=O)Nc3ccc([N+](=O)[O-])cc3OC)C2=O)cc1 8.9%
C=CCc1cccc(/C=N/NC(=O)C(C)Nc2ccc(C)cc2)c1O (stereo unspecified) 2.46% [at 0.782 µM]
CCOc1cccc(-c2csc(C3COc4ccccc4O3)n2)c1 (stereo unspecified) 5.04% [at 50 µM]
COc1ccc2c(C)cc(SCC(=O)c3ccc4c(c3)OCO4)nc2c1 4.01%
FC(F)(F)c1nc(N2CCN(c3ccccc3)CC2)nc2c1CCCCC2 3.63%
CCOC(=O)c1c(C)[nH]c(C)c1C(=O)COC(=O)/C=C/c1ccc(Cl)cc1 2.07% [at 0.391 µM]
CCSC1=N/C(=C\c2ccc(-c3ccccc3[N+](=O)[O-])o2)C(=O)S1 5.47% [at 25 µM]
CC1CCCN(C(=O)C(C)Sc2nc(-c3ccccc3)cc(C(F)(F)F)n2)C1 (stereo unspecified) 3.6% [at 25 µM]
CCc1ccc(OCC(=O)N2c3ccccc3CCc3ccccc32)cc1 2.64% [at 3.125 µM]
Fc1ccc(CSc2nnc(Cc3sc(-c4ccccc4)nc3-c3ccccc3)o2)cc1 5.66%
O=C(Nc1ccccc1)C1=C[C@H](C2CCCCC2)C[C@H](OCc2ccc(CO)cc2)O1 4.12%
CCCNS(=O)(=O)c1ccc(CCC(=O)Nc2cc(Cl)ccc2Oc2ccccc2)cc1 1.73%
Cc1cccc(NC(=O)/C(C#N)=C/c2ccc(Sc3ccccc3)o2)c1C 10.5%
CC(C)Oc1ccccc1OCCCCn1cnc2ccccc2c1=O 2.35% [at 6.25 µM]
Cc1ccc(-c2csc(N(CC3CCCO3)C(=O)c3ccco3)n2)cc1 (stereo unspecified) 1.93% [at 12.5 µM]
OCCNc1nc(SCc2ccccc2)nc2sc3c(c12)CCC3 1.56% [at 3.125 µM]
Cc1cc(NC(=O)CSc2nc3ccsc3c(=O)n2Cc2ccccn2)n[nH]1 2.41% [at 12.5 µM]
COC(=O)c1cc2c(ccn2-c2ccc(F)cc2)n1Cc1ccc(OC)cc1 5.52% [at 50 µM]
CCC1(C)CC(CCNS(=O)(=O)c2ccc(C)cc2)(c2ccc(C)cc2)CCO1 (stereo unspecified) 3.04%
Cn1c(N=Nc2ccc(N3CCOCC3)cc2)[n+](C)c2ccccc21 25%
Cc1ccc(SCCNC(=S)Nc2ccc(C)c(C)c2)cc1 4.41% [at 12.5 µM]
Brc1ccc(CSc2nnc(Cc3c[nH]c4ccccc34)o2)cc1 3.66%
CCOCCOC(=O)C(C)Oc1ccc(Oc2nc(Cl)ccc2Cl)cc1 (stereo unspecified) 2.21% [at 25 µM]
CCOc1nc(-c2ccccc2)ccc1-c1noc(COc2ccccc2)n1 3.61% [at 50 µM]
Cc1ccccc1OCC(=O)OCC(=O)c1ccc(OCc2ccccc2)cc1 4.85% [at 50 µM]
COc1ccccc1C(NC(=O)C1CCCCC1)c1c(O)ccc2ccccc12 (stereo unspecified) 5.27%
CCCCC1(Cc2cccc([N+](=O)[O-])c2)C(=O)N(c2ccccc2)N(c2ccccc2)C1=O 4.01% [at 50 µM]
O=C(COC(=O)CCCNC(=O)c1ccc(Cl)cc1)Nc1cc(Cl)c(Cl)cc1Cl 3.97% [at 50 µM]
COc1ccc(C(=O)/C=C/Nc2ccc(S(=O)(=O)Nc3ncccn3)cc2)cc1 7.67%
CCCCOc1ccc(S(=O)(=O)Nc2cc(OC)ccc2OC)cc1 3.71% [at 25 µM]
COc1cc2c(=O)n(Cc3ccco3)c(=O)n(CC(=O)c3ccc(Br)cc3)c2cc1OC 3.72% [at 0.196 µM]
Cc1ccc(SCC(=O)Nc2ccc(F)cc2[N+](=O)[O-])cc1C 2.24%
COc1cc(/C=N/Nc2ccc(Cl)cc2)ccc1OC(=O)c1cccs1 2.6% [at 0.391 µM]
COc1ccc(-c2nc(-c3ccc(O)cc3O)cs2)cc1OC 5.02% [at 3.125 µM]
CCOC(=O)c1cc(C#N)c(Oc2cccc(C(F)(F)F)c2)nc1-c1ccccc1 2.36%
CC(=O)Nc1ccc(-c2cc(-c3ccc(NC(C)=O)cc3)nc(-c3ccc(NC(C)=O)cc3)n2)cc1 13.5%

From PubChem BioAssay AID1307 (SRMLSC, 2008)
